{
  "source": "PubChem BioAssay (Tox21)",
  "note": "A number with no mark means an inactive call. Inconclusive results are not listed. Activity calls are given as the source filed them. The call rests on the fitted dose curve. On the % scale 0 is the no-effect control and ±100 the full control effect.",
  "data": [
    {"target": "Acetylcholinesterase (Homo sapiens) (UniProt P22303)", "sequence (P22303 whole entry, looked up)": "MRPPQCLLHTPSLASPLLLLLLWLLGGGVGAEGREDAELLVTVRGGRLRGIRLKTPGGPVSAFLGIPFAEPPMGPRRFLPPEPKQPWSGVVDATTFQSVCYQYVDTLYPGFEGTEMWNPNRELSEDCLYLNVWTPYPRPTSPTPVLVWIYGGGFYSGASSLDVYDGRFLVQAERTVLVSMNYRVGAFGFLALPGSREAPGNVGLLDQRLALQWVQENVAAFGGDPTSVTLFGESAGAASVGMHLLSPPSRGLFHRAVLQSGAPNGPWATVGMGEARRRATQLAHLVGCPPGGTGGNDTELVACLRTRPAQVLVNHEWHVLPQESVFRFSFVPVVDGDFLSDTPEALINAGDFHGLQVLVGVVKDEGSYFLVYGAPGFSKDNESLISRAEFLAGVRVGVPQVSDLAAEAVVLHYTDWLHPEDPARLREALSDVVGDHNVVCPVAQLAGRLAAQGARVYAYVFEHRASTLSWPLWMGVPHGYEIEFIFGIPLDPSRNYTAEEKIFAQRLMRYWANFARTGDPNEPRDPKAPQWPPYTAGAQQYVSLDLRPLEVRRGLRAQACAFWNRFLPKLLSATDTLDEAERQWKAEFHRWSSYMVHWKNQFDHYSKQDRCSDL", "assay": "Acetylcholinesterase (AChE) small molecule antagonists: colormetric cell-based qHTS assay (AID 1347395); further: nearly all actives have a fitted effect of over 30% in size", "settings": "SH-SY5Y cells AChE activity, colorimetric (Ellman); series mostly up to 115 µM; activity, negative = inhibition: at the top concentration", "procedure,_shortened": "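AChE inhibition read colorimetrically via DTNB–thiocholine in SH-SY5Y cells. Compound 30 min, substrate 90 min, both 37 C.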", "values": [
      {"smiles": "C1CCC2OC2C1", "note": "(stereo not given)", "activity, negative = inhibition": "-2.35%"},
      {"smiles": "CC(C)C(=O)C(C)C", "activity, negative = inhibition": "-1.12%"},
      {"smiles": "O=Cc1ccccc1C=O", "Potency": "inactive"},
      {"smiles": "CCCCCCCC(OC)OC", "activity, negative = inhibition": "0.194% [at 52.9 µM]"},
      {"smiles": "Cn1c(=O)c2c(ncn2CC2OCCO2)n(C)c1=O", "activity, negative = inhibition": "-11.4% [at 52.9 µM]"},
      {"smiles": "COS(C)(=O)=O", "Potency": "inactive"},
      {"smiles": "COC(=O)CCC(=O)OC", "Potency": "inactive"},
      {"smiles": "CC(CO)(CO)CO", "activity, negative = inhibition": "-0.369%"},
      {"smiles": "C=Cc1c(C)c2cc3[nH]c(cc4nc(cc5nc(cc1[nH]2)C(C)=C5CCC(=O)O)C(CCC(=O)O)=C4C)c(C)c3C=C", "activity, negative = inhibition": "9.84% [at 52.9 µM]"},
      {"smiles": "COc1cc2c(cc1OC)CN(C(=O)[C@H](C)N[C@@H](CCc1ccccc1)C(=O)O)[C@H](C(=O)O)C2", "activity, negative = inhibition": "1.09% [at 52.9 µM]"},
      {"smiles": "CNC[C@H](O)c1ccc(O)c(O)c1", "outcome": "inactive"},
      {"smiles": "CC1(C)O[C@@H]2C[C@H]3[C@@H]4C[C@H](F)C5=CC(=O)CC[C@]5(C)[C@H]4[C@@H](O)C[C@]3(C)[C@]2(C(=O)CO)O1", "Potency": "inactive"},
      {"smiles": "COC(=O)c1ccc(C)cc1C1=NC(C)(C(C)C)C(=O)N1", "note": "(stereo not given)", "activity, negative = inhibition": "0.526%"},
      {"smiles": "CCCC(C)CO", "note": "(stereo not given)", "activity, negative = inhibition": "-0.12%"},
      {"smiles": "Cc1[nH]c(C)c(Cl)c(=O)c1Cl", "activity, negative = inhibition": "1.65% [at 23.6 µM]"},
      {"smiles": "[Cl][Bi]([Cl])([c]1ccccc1)([c]1ccccc1)[c]1ccccc1", "activity, negative = inhibition": "3.36%"},
      {"smiles": "COc1cc(NS(=O)(=O)c2ccc(N)cc2)ncn1", "activity, negative = inhibition": "2.39% [at 52.9 µM]"},
      {"smiles": "COC[C@H](c1ccc(C(F)(F)F)cc1)N1CCN(C2(C)CCN(C(=O)c3c(C)ncnc3C)CC2)C[C@H]1C", "activity, negative = inhibition": "3.04% [at 52.9 µM]"},
      {"smiles": "C=C(C)C(=O)OCCCCCCCC(C)C", "activity, negative = inhibition": "3.22%"},
      {"smiles": "CC(=O)c1ccc(C)cc1", "activity, negative = inhibition": "1.37%"},
      {"smiles": "ClC(c1ccccc1)(c1ccccc1)c1ccccc1", "activity, negative = inhibition": "-0.153%"},
      {"smiles": "C=CCOC(=O)CC(C)C", "Potency": "inactive"},
      {"smiles": "O=C(O)Cc1csc(-c2ccc(Cl)cc2)n1", "activity, negative = inhibition": "1.2% [at 52.9 µM]"},
      {"smiles": "Nc1nc2c(ncn2COCCO)c(=O)[nH]1", "activity, negative = inhibition": "-0.0347% [at 52.9 µM]"},
      {"smiles": "COC(=O)CCCCC(=O)O", "activity, negative = inhibition": "0.589%"},
      {"smiles": "COC(=O)c1nc(Cl)c(Cl)nc1N", "activity, negative = inhibition": "-2.33% [at 52.9 µM]"},
      {"smiles": "CN(C)C(=O)NC1(c2ccccc2)CCN(CCC[C@]2(c3ccc(Cl)c(Cl)c3)CCCN(C(=O)c3ccccc3)C2)CC1", "activity, negative = inhibition": "-4.11% [at 23.6 µM]"},
      {"smiles": "CCCCCCC(O)CCCCCCCCCCC(=O)O", "note": "(stereo not given)", "Potency": "inactive"},
      {"smiles": "CCCCC(CC)COC(=O)COc1cc(Cl)c(Cl)cc1Cl", "note": "(stereo not given)", "activity, negative = inhibition": "-2.73%"},
      {"smiles": "CCCCC(CC)C(=O)OCCOCCOCCOC(=O)C(CC)CCCC", "note": "(stereo not given)", "Potency": "inactive"},
      {"smiles": "CCCCCCCCCCCCCCCC(=O)OCC", "activity, negative = inhibition": "-0.303%"},
      {"smiles": "C=CC(=O)OCCOCCOCC", "activity, negative = inhibition": "13.9%"},
      {"smiles": "O=C(O)c1cc(=O)c2c(OCC(O)COc3cccc4oc(C(=O)O)cc(=O)c34)cccc2o1", "Potency": "inactive"},
      {"smiles": "CC(CN)CCCN", "note": "(stereo not given)", "activity, negative = inhibition": "-2.85%"},
      {"smiles": "O=C(O)CNC(=O)c1ccc(CO)o1", "activity, negative = inhibition": "1.23%"},
      {"smiles": "CC(C)(CO)[N+](=O)[O-]", "activity, negative = inhibition": "-4.06%"},
      {"smiles": "CC(=O)OCC(COC(C)=O)OC(C)=O", "Potency": "inactive"},
      {"smiles": "CCCCC(C=O)CC", "note": "(stereo not given)", "Potency": "inactive"},
      {"smiles": "Nc1cccc(S(=O)(=O)c2cccc(N)c2)c1", "activity, negative = inhibition": "0.21%"},
      {"smiles": "C[Si](C)(C)O[Si](O)(O)O", "activity, negative = inhibition": "1.49%"}
    ]},
    {"target": "Acetylcholinesterase (Homo sapiens) (UniProt P22303)", "assay": "Acetylcholinesterase (AChE) small molecule antagonists: enzyme-based qHTS assay (AID 1347397); further: nearly all actives have a fitted effect of over 55% in size", "settings": "Potency: AChE enzyme activity inhibition; outcome: AChE enzyme activity inhibition; series mostly up to 115 µM; activity change, negative = inhibition: at the top concentration", "procedure,_shortened": "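Absorbance-based detection of thiocholine with DTNB served as the read-out. Recombinant human AChE was exposed to compound for 30 min at RT before a 10 min RT incubation with acetylthiocholine.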", "values": [
      {"smiles": "C1CCC2OC2C1", "note": "(stereo not given)", "activity change, negative = inhibition": "0.0008%"},
      {"smiles": "CC(C)C(=O)C(C)C", "activity change, negative = inhibition": "0.551%"},
      {"smiles": "O=Cc1ccccc1C=O", "Potency": "inactive"},
      {"smiles": "CCCCCCCC(OC)OC", "activity change, negative = inhibition": "0.0367% [at 53 µM]"},
      {"smiles": "Cn1c(=O)c2c(ncn2CC2OCCO2)n(C)c1=O", "activity change, negative = inhibition": "0.312% [at 53 µM]"},
      {"smiles": "COS(C)(=O)=O", "Potency": "inactive"},
      {"smiles": "COC(=O)CCC(=O)OC", "Potency": "inactive"},
      {"smiles": "CC(CO)(CO)CO", "activity change, negative = inhibition": "-0.545%"},
      {"smiles": "C=Cc1c(C)c2cc3[nH]c(cc4nc(cc5nc(cc1[nH]2)C(C)=C5CCC(=O)O)C(CCC(=O)O)=C4C)c(C)c3C=C", "activity change, negative = inhibition": "13.3% [at 53 µM]"},
      {"smiles": "COc1cc2c(cc1OC)CN(C(=O)[C@H](C)N[C@@H](CCc1ccccc1)C(=O)O)[C@H](C(=O)O)C2", "activity change, negative = inhibition": "0.4% [at 53 µM]"},
      {"smiles": "CNC[C@H](O)c1ccc(O)c(O)c1", "outcome": "inactive"},
      {"smiles": "CC1(C)O[C@@H]2C[C@H]3[C@@H]4C[C@H](F)C5=CC(=O)CC[C@]5(C)[C@H]4[C@@H](O)C[C@]3(C)[C@]2(C(=O)CO)O1", "Potency": "inactive"},
      {"smiles": "COC(=O)c1ccc(C)cc1C1=NC(C)(C(C)C)C(=O)N1", "note": "(stereo not given)", "activity change, negative = inhibition": "0.452%"},
      {"smiles": "CCCC(C)CO", "note": "(stereo not given)", "activity change, negative = inhibition": "-2.04%"},
      {"smiles": "Cc1[nH]c(C)c(Cl)c(=O)c1Cl", "activity change, negative = inhibition": "-0.693% [at 23.6 µM]"},
      {"smiles": "[Cl][Bi]([Cl])([c]1ccccc1)([c]1ccccc1)[c]1ccccc1", "activity change, negative = inhibition": "-15.7%"},
      {"smiles": "COc1cc(NS(=O)(=O)c2ccc(N)cc2)ncn1", "activity change, negative = inhibition": "1.02% [at 53 µM]"},
      {"smiles": "COC[C@H](c1ccc(C(F)(F)F)cc1)N1CCN(C2(C)CCN(C(=O)c3c(C)ncnc3C)CC2)C[C@H]1C", "activity change, negative = inhibition": "-0.139% [at 53 µM]"},
      {"smiles": "C=C(C)C(=O)OCCCCCCCC(C)C", "activity change, negative = inhibition": "0.821%"},
      {"smiles": "CC(=O)c1ccc(C)cc1", "activity change, negative = inhibition": "-0.645%"},
      {"smiles": "ClC(c1ccccc1)(c1ccccc1)c1ccccc1", "activity change, negative = inhibition": "0.273%"},
      {"smiles": "C=CCOC(=O)CC(C)C", "Potency": "inactive"},
      {"smiles": "O=C(O)Cc1csc(-c2ccc(Cl)cc2)n1", "activity change, negative = inhibition": "-1.21% [at 53 µM]"},
      {"smiles": "Nc1nc2c(ncn2COCCO)c(=O)[nH]1", "activity change, negative = inhibition": "3.8% [at 53 µM]"},
      {"smiles": "COC(=O)CCCCC(=O)O", "activity change, negative = inhibition": "0.246%"},
      {"smiles": "COC(=O)c1nc(Cl)c(Cl)nc1N", "activity change, negative = inhibition": "0% [at 53 µM]"},
      {"smiles": "CN(C)C(=O)NC1(c2ccccc2)CCN(CCC[C@]2(c3ccc(Cl)c(Cl)c3)CCCN(C(=O)c3ccccc3)C2)CC1", "activity change, negative = inhibition": "0.197% [at 23.6 µM]"},
      {"smiles": "CCCCCCC(O)CCCCCCCCCCC(=O)O", "note": "(stereo not given)", "Potency": "inactive"},
      {"smiles": "CCCCC(CC)COC(=O)COc1cc(Cl)c(Cl)cc1Cl", "note": "(stereo not given)", "activity change, negative = inhibition": "-6.05%"},
      {"smiles": "CCCCC(CC)C(=O)OCCOCCOCCOC(=O)C(CC)CCCC", "note": "(stereo not given)", "Potency": "inactive"},
      {"smiles": "CCCCCCCCCCCCCCCC(=O)OCC", "activity change, negative = inhibition": "-0.209%"},
      {"smiles": "C=CC(=O)OCCOCCOCC", "activity change, negative = inhibition": "2.46%"},
      {"smiles": "O=C(O)c1cc(=O)c2c(OCC(O)COc3cccc4oc(C(=O)O)cc(=O)c34)cccc2o1", "Potency": "inactive"},
      {"smiles": "CC(CN)CCCN", "note": "(stereo not given)", "activity change, negative = inhibition": "-1.67%"},
      {"smiles": "O=C(O)CNC(=O)c1ccc(CO)o1", "activity change, negative = inhibition": "-0.276%"},
      {"smiles": "CC(C)(CO)[N+](=O)[O-]", "activity change, negative = inhibition": "-0.213%"},
      {"smiles": "CC(=O)OCC(COC(C)=O)OC(C)=O", "Potency": "inactive"},
      {"smiles": "CCCCC(C=O)CC", "note": "(stereo not given)", "Potency": "inactive"},
      {"smiles": "Nc1cccc(S(=O)(=O)c2cccc(N)c2)c1", "activity change, negative = inhibition": "0.259%"},
      {"smiles": "C[Si](C)(C)O[Si](O)(O)O", "activity change, negative = inhibition": "2.25%"}
    ]}
  ]
}
